GRP78 ERSR act: inducers of ER stress response in human glioma cells; U87-MG GRP78 promoter luciferase reporter, 16 h; Potency, µM, for inactives: at the top dose activation, usual class: activators; 420,000 compounds, 0.02% hits; AID 602332; also: potency is read from the fitted curve at half-maximal effect; series mostly up to about 76 µM; % of control where 0% means no effect; nearly all actives have a fitted effect of over 35% in size
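ERSR induction read as luciferase luminescence (Bright-Glo, 10 min at room temperature) in stably transfected human U87-MG glioma cells exposed to compounds for 16 h, using GRP78 as sensor.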
TCR activator: activates T cell receptor signaling | primary human leukocytes, anti-CD3, IL-2 HTRF, 48 h | Potency, µM (highest dose often 9.22 µM), without a hit: at the highest dose activation of IL-2 secretion, hits mostly activators | 330,000 tested, under 10 active | AID 504894; also: % of control where 0% means no effect
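Primary human leukocytes were stimulated with a-CD3 beads plus compounds for 48 hr without co-stimulation; secreted IL-2 was quantified by HTRF using a-IL-2-K (europium cryptate) and a-IL-2-d2, excited at 320nm with acceptor emission read at 665nm.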
pAkt inh: Akt phosphorylation inhibition | activity change, % for hits at 50 µM | 360,000 compounds, 0.32% hits | AID 651550 | Neuro2A IGF-stimulated pAkt S473 HTRF, 20 min; hits give low values; in the data active = activity change below about -80%; inconclusive = mostly about -51% to -80%; also: % is scaled to controls: 0 for no effect and ±100 for the full control effect
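Single-point screen (50 µM final compound) in Neuro2A cells stimulated 20 min with 6 nM IGF at 37 deg C. After lysis, Ser473-phosphorylated Akt read by HTRF (ex 330 nm, em 615/665 nm) as the 665/615 ratio.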
RGS4 inhibitor: human RGS4 inhibition; P49798; Transcreener GDP fluorescence polarization, RGS4-accelerated GTP hydrolysis; Potency, µM (highest dose often 114 µM), without a hit: at the highest dose activity change, negative = inhibition, most hits filed as inhibitors; 390,000 compounds, 0.039% hits; AID 504845; also: potency is read from the fitted curve at half-maximal effect; % is scaled to controls: 0 for no effect and ±100 for the full control effect; nearly all actives have a fitted effect of over 75% in size
Target sequence (P49798 whole entry, looked up): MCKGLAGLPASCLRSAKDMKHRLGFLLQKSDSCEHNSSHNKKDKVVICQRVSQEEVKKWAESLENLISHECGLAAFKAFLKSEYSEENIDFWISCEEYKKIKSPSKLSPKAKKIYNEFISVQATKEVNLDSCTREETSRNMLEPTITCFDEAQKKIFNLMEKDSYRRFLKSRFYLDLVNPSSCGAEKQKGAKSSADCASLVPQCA
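MLSMR compounds (23 nl, pin-transferred) preincubated 10 min at room temperature with a 500nM (2x) first reagent, then RGS4 at 900nM (2x) plus Transcreener GDP mix added; fluorescence polarization (620/688 nm) read before and after 90 min at 30 °C.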
TSHR antagonist: blocks TSH signaling through the human TSH receptor | P16473 | TSHR-expressing cells, TSH-stimulated cAMP HTRF, 2 h; hits give low values | activity change, negative = inhibition, % at 11.5 µM | 330,000 compounds, 0.2% hits;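 active = activity change below a set negative limit, meaning inhibition stronger than a set level, cut at about -70% in these data; inconclusive = activity change between two set negative limits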; also: % is scaled to controls: 0 for no effect and ±100 for the full control effect
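Cell-based HTRF cAMP assay; TSHR cells + compound, TSH EC80 (4nM final), 2 h, 37 deg C. Lysis with anti-cAMP cryptate and cAMP-d2, 30 min RT, read 665/620 nm.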
LDHA block: inhibitors of human lactate dehydrogenase A; P00338; purified LDHA, NADH/diaphorase-resazurin fluorescence; hits give low values; activity change, % (values are at about 110 or 230 µM); 480,000 compounds, 0.15% hits; in the data active = activity change below about -30%; inconclusive = mostly about -25% to -30%;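 also: plate controls were DMSO wells for no effect and wells without enzyme for full effect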
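Remaining NADH was detected by diaphorase (0.133 mg/mL) converting 37 µM resazurin to fluorescent resorufin, read at 0 and 20 minutes. The preceding 5-minute room-temperature reaction used 2 nM LDHA, 0.2 mM sodium pyruvate and 0.06 mM NADH at pH 7.4.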
Numbers without * were called inactive; ! = not confirmed by another sample; [ ] = another dose, or the depositor's remark. The list is not random: actives were taken first. Their share in the collection is about 0.55%. Unless noted, calls follow the shape of the dose curve; as a rule, active = well fitted curve in the direction sought with a large enough effect; inconclusive = small, poorly fitted or top-dose-only effect, or another doubt; inactive = no such curve, though single readings can be large; an effect the other way counts as inactive or inconclusive.

Cc1cccc(NC(=O)c2cc(=O)c3ccccc3o2)c1 was read as GRP78 ERSR act -2%, TCR activator 1%, pAkt inh inactive, RGS4 inhibitor -20%, TSHR antagonist 3 and LDHA block -2.
CC1(C)Cc2c(C#N)c(NCc3ccco3)nc(-c3ccco3)c2CO1 was read as GRP78 ERSR act -11%, TCR activator -1%, pAkt inh -89%*, RGS4 inhibitor -41%, TSHR antagonist 4 and LDHA block 1.
`COc1ccccc1CNc1nc(NCc2ccccc2OC)n(S(=O)(=O)c2ccccc2)n1` gave LDHA block 15.
`COc1ccc(S(=O)(=O)N(C)CC(=O)NC2CCCC2)cc1Cl` gave GRP78 ERSR act -2%, TCR activator -3%, pAkt inh -110%*, RGS4 inhibitor 21%, TSHR antagonist -4 and LDHA block -2.
Screening CC1(C)CC(CCN2CCC(Cc3ccccc3)CC2)(c2cccc(C(F)(F)F)c2)CCO1 (stereo not given) returned LDHA block -15.
`O=Cc1s/c(=N\S(=O)(=O)c2ccccc2)n(CCCCl)c1Cl` gave GRP78 ERSR act -15%, TCR activator -1%, pAkt inh inactive, RGS4 inhibitor inconclusive, TSHR antagonist -70* and LDHA block -3.
Screening CC(=O)Nc1sc2c(c1-c1nc3ccccc3o1)CCN(C(C)C)C2 returned LDHA block 16.
`O=c1cc(CCl)[nH]c2nc3ccccc3n12` gave GRP78 ERSR act inconclusive, TCR activator 11%, pAkt inh inactive, RGS4 inhibitor 0%[56.9 µM], TSHR antagonist 4 and LDHA block -2.
CC(=O)NNC(=S)NC(=O)C(c1ccccc1)c1ccccc1 was read as GRP78 ERSR act -8%, TCR activator 1%, pAkt inh inactive, RGS4 inhibitor -16%, TSHR antagonist -3 and LDHA block -5.
`Brc1cccc[n+]1CCC[n+]1ccccc1Br` gave GRP78 ERSR act -2% and LDHA block -65*.
O=C(CCCc1ccccc1)c1ccc2c(c1)OCCO2 was read as GRP78 ERSR act -13%, TCR activator -1%[46.1 µM], pAkt inh -125%*, RGS4 inhibitor -18%, TSHR antagonist -24 and LDHA block 3.
O=C(NCc1ccccn1)C1CC(c2ccc(F)cc2)=NO1 (stereo not given) was read as GRP78 ERSR act -1%, TCR activator 4%, pAkt inh -112%*, RGS4 inhibitor 25%, TSHR antagonist 5 and LDHA block 1.
Screening O=C(C1=C(O)C(=O)N(CCCn2ccnc2)C1c1ccncc1)c1cc2ccccc2o1 (stereo not given) returned LDHA block 6.
Screening Cc1oc2cc(OC(=O)c3ccc4c(c3)OCO4)ccc2c(=O)c1-c1ccccc1 returned LDHA block -30*.
COc1ccccc1-n1cnnc1SCC(=O)NC1CCCCC1 was read as GRP78 ERSR act -2%, TCR activator 13%, pAkt inh inactive, RGS4 inhibitor 3%, TSHR antagonist -5 and LDHA block -2.
`O=C(NCCC1=CCCCC1)C(=O)NCC1OCCCN1S(=O)(=O)c1ccc(F)cc1` (stereo not given) gave GRP78 ERSR act -3%, TCR activator 6%, pAkt inh inactive, RGS4 inhibitor 5%, TSHR antagonist -22 and LDHA block -7.
Screening COC(=O)C1(C)NC(c2cccs2)C2C(=O)N(c3ccc(F)cc3)C(=O)C21 (stereo not given) returned GRP78 ERSR act -1%, TCR activator -3%, pAkt inh -107%*, RGS4 inhibitor 0%, TSHR antagonist 2 and LDHA block -3.
Screening CC(C)(C)OC(=O)NCCCCCc1cn([C@@H](CO)C(=O)NCCCCCCCCCCC(=O)N2CCN(C(=O)OC(C)(C)C)CC2)nn1 returned GRP78 ERSR act -7%, TCR activator -5%, pAkt inh inactive, RGS4 inhibitor -15%, TSHR antagonist -95* and LDHA block 6.
For O=C(CCN1CCC(c2ccccc2)C1)c1ccc2ccccc2c1 (stereo not given) the results were LDHA block 4.
Screening CCOc1cc(S(=O)(=O)NCc2ccc(OC)cc2)c(OCC)cc1-n1cnnn1 returned GRP78 ERSR act -4%, pAkt inh -92%*, RGS4 inhibitor 10%, TSHR antagonist 5 and LDHA block -3.
For COc1ccc(-n2cnc3c2NC(=O)CC3c2cccnc2)cc1 (stereo not given) the results were LDHA block 97.
For O=C(Cc1c[nH]c2ccccc12)N1CCN(S(=O)(=O)c2cc(F)ccc2F)CC1 the results were LDHA block -37*.
Cc1cccc(CCNc2nc3ccccc3n3nnnc23)c1 was read as GRP78 ERSR act -3%, TCR activator -2%, pAkt inh -87%*, RGS4 inhibitor -16%, TSHR antagonist 11 and LDHA block -4.
Screening CC(=O)Nc1ccc(N(C)C)cc1[N+](=O)[O-] returned GRP78 ERSR act 2%, TCR activator -1%, pAkt inh -109%*, RGS4 inhibitor 0%, TSHR antagonist 5 and LDHA block 16.
`Oc1cccc(C2c3[nH]c4ccccc4c3CCN2Cc2ccoc2)c1` (stereo not given) gave GRP78 ERSR act 2%, TCR activator 1%, pAkt inh inactive, RGS4 inhibitor -20%, TSHR antagonist -6 and LDHA block -121*.
For COc1ccccc1C(=O)Nc1ccc2oc(-c3cccc(F)c3)nc2c1 the results were LDHA block -2.
Screening C[C@@H](NC(=O)[C@@H]1Cc2ccccc2CN1)C(=O)NC1CCCCC1 returned GRP78 ERSR act 2%, TCR activator -5%, pAkt inh inactive, RGS4 inhibitor 23%, TSHR antagonist -134* and LDHA block 1.
Cn1c(CC(=O)Nc2cccc(C(F)(F)F)c2)nnc1SCC(=O)c1ccc(C#N)cc1 was read as LDHA block -32*.
For N#CCCN(C(=O)Cn1nc(C(=O)O)c2ccccc2c1=O)c1ccccc1 the results were GRP78 ERSR act 0%, TCR activator -2%, pAkt inh inactive, RGS4 inhibitor -12%, TSHR antagonist 22 and LDHA block -32*!.
For C[N+](C)(C)c1ccc(/C=C2\C=Cc3ccccc32)cc1 the results were GRP78 ERSR act 1% and LDHA block -24.
